Records with an inconclusive call do not appear. The source made the active and inactive calls.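 How the source made its calls, unless noted: active means GFP signal, as percent of the solvent control, above the screen mean plus 3 SD, about 149; inconclusive means no reading because the compound's own fluorescence upset strain identification; inactive means the rest.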 Peptide text beside a SMILES is read from it. * marks the point of attachment. Boc = CC(C)(C)OC(=O)*
How the values were obtained:
[1] = yeast TOR pathway RPL19A-GFP modulators, primary screen, cell-based, S. cerevisiae, multiplex flow cytometry (AID 1862; in the data active means percent of DMSO control GFP below about 86%;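 further: lower values mimic rapamycin by blocking the RPL19A rise seen in DMSO cells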); details: S. cerevisiae RPL19A-GFP strain, flow cytometry fluorescence, 3 h; at 10 µM; stronger effect = lower value
[2] = modulators of MEP2-GFP levels in yeast, primary screen, S. cerevisiae, multiplex flow cytometry (AID 1867;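 active means GFP response, as percent of the DMSO control, above the screen-wide mean plus 3 SD, about 139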;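 further: median GFP channel fluorescence of barcode-gated MEP2-GFP cells measured by flow cytometry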); details: S. cerevisiae MEP2-GFP strain, 3 h, at 10 µM, stronger effect = higher value, 100% means same as DMSO wells
[3] = modulators of CIT2-GFP expression in yeast, primary screen, S. cerevisiae, GFP fusion, multiplex flow cytometry (AID 1870;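 active means percent response above a set limit, the screen-wide mean plus 3 SD, cut at about 130% in these data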;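 further: barcoded CIT2-GFP strain pooled with four other GFP strains with rapamycin as positive control; median GFP fluorescence per well over plate mean of DMSO wells so 100% = DMSO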); details: 3 h, at 10 µM, stronger effect = higher value
[4] = modulators of LAP4-GFP expression in yeast, primary screen, S. cerevisiae, multiplex flow cytometry (AID 1873); details: 3 h, at 10 µM, stronger effect = higher value
[5] = modulators of AGP1-GFP expression in yeast TOR pathway, primary screen, cell-based, multiplex flow cytometry, S. cerevisiae (AID 1887;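 active means GFP signal above the screen-wide mean plus 3 SD, that is over about 124.5% of the solvent control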;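 further: AGP1-GFP fusion strain of S. cerevisiae within a five-strain barcoded multiplex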); details: 3 h, at 10 µM, stronger effect = higher value
[6] = inhibitors of CD8+ T cell-vesicle binding, pilot screen, LFA-1/ICAM-1 modulator project, MLPCN validation set, flow cytometry (AID 2523;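 active means response below a set limit, under 55% cells CD8-positive and vesicle-bound, and CD8 cells' 90th-percentile brightness under 279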;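 on vesicle binding response: mean PE anti-B7-1 fluorescence of CD8+ cells relative to row control; 100% = QL9-loaded vesicles with DMSO vehicle in the same plate row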); details: 2C mouse CD8+ T cells, at 7 µM, stronger effect = lower value; double positive events: measured here: CD8+/vesicle+ event percentage
[7] = molecular target: Integrin beta-1 (Homo sapiens) + Integrin alpha-4 (Homo sapiens) (UniProt P13612+P05556); assay: inhibition of HUTS-21 binding to VLA-4, pilot screen, VLA-4 allosteric modulator project, U937 cells, HUTS-21 mAb, flow cytometry, validation set (AID 2674;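 active means inhibition above 50%, about 3 SD of the validation set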;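 further: antibody binding induced by the VLA-4 ligand LDV present at three times its Kd; 0% = LDV ligand with antibody and no compound and 100% = antibody without LDV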); details: HUTS-21 LIBS mAb binding, at 6.7 µM, stronger effect = higher value, binding induced by LDV ligand
Integrin beta-1 (Homo sapiens) + Integrin alpha-4 (Homo sapiens), sequence (P05556 whole entry, looked up): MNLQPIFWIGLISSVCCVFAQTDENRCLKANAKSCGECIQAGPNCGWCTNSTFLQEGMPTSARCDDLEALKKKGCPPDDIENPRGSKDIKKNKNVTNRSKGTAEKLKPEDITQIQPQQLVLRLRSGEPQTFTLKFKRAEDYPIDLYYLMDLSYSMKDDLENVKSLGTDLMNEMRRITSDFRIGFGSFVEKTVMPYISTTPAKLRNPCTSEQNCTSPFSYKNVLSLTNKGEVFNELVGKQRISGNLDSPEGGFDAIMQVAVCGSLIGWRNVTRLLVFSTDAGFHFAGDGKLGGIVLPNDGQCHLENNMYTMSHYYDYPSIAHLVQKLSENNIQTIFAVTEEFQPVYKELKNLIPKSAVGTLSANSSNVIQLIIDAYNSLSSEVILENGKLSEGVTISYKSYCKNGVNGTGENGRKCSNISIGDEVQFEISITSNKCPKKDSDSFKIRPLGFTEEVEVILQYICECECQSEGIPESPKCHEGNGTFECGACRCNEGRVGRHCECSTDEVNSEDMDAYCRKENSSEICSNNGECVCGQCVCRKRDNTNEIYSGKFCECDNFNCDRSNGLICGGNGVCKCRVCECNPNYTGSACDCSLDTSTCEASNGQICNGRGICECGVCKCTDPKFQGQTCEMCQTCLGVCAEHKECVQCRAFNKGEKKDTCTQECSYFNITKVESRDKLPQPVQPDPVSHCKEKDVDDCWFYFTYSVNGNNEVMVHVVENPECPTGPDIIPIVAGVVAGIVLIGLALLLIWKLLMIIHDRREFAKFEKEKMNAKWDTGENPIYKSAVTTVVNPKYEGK
Integrin beta-1 (Homo sapiens) + Integrin alpha-4 (Homo sapiens), sequence (P13612 whole entry, looked up): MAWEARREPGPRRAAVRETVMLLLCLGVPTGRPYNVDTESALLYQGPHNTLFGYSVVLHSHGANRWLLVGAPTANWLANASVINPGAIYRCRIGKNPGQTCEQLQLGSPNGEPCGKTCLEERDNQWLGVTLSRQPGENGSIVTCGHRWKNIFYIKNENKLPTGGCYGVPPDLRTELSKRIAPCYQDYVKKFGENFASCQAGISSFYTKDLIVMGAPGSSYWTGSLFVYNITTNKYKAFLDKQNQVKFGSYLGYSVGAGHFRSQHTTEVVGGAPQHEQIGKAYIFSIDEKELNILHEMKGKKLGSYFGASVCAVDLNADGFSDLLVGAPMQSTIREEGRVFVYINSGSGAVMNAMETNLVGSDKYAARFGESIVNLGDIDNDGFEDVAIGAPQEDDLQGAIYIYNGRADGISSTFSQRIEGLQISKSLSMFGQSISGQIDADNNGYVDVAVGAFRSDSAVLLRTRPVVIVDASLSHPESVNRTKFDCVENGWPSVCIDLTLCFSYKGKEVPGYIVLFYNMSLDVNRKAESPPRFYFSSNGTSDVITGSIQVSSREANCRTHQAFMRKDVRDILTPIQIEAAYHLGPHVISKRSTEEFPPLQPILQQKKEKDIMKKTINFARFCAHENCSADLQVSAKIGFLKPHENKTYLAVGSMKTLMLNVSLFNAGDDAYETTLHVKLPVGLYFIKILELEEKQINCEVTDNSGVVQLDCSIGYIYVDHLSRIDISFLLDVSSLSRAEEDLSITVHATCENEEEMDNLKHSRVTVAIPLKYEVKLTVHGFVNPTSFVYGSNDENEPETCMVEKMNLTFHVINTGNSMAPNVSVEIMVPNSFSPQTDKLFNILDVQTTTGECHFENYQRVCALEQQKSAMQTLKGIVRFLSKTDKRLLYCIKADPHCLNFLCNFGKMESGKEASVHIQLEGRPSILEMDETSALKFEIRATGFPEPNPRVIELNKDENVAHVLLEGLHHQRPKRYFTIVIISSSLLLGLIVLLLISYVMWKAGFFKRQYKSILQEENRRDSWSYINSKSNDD

[8] = superoxide lowering in aged yeast cells, pilot screen, validation compound set (AID 2706;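 active means superoxide response below 65% of plate, a cut near 3 SD across the whole screen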;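 further: yeast exposed to compound for one week at 30 degrees C before staining; 100% = mean of all compound wells on the same plate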); details: S. cerevisiae aging, superoxide DHE fluorescence; at 10 µM, stronger effect = lower value
[9] = molecular target: Beta-adrenergic receptor kinase 1 (Homo sapiens) (UniProt P25098); assay: GRK2 binders displacing RNA aptamer, biochemical, validation, human GRK2, bead flow cytometry (AID 488806;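 active means aptamer binding inhibition above 30%, about 3 SD of noise from non-fluorescent compounds; inactive means inhibition at or below 30%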); details: bead-bound GRK2, FAM-aptamer displacement, at 10 µM, stronger effect = higher value
Beta-adrenergic receptor kinase 1 (Homo sapiens), sequence (P25098 whole entry, looked up): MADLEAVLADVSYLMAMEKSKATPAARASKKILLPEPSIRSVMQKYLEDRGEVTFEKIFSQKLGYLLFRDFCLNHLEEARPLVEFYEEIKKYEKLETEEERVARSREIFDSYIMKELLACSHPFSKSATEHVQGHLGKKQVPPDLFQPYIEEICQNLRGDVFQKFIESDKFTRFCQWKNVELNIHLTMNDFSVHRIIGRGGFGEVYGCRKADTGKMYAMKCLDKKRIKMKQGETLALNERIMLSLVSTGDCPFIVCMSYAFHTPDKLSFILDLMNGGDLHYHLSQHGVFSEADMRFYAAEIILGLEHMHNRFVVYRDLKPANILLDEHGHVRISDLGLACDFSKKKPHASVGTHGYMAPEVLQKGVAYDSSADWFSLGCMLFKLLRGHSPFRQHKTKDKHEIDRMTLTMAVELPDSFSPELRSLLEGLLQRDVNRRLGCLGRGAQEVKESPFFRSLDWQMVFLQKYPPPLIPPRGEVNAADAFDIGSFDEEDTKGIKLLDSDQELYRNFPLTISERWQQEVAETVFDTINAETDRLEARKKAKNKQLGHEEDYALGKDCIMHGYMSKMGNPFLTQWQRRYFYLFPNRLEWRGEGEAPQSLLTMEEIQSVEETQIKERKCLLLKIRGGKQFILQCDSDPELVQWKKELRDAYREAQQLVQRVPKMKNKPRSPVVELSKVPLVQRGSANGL

[10] = molecular target: AP-2 complex subunit beta (Homo sapiens) (UniProt P63010); assay: inhibitors of arrestin peptide binding to AP2, pilot screen, biochemical, validation set, GST-AP2 beads, flow cytometry (AID 504541;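 active means inhibition above 54%, about 3 SD of non-fluorescent compounds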;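 further: AP2 carries R879A mutation and is captured from E. coli lysate; bead-bound FITC arrestin peptide fluorescence measuring arrestin peptide binding to AP2; 0% = DMSO wells and 100% = excess unlabeled arrestin peptide control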); details: FITC arrestin peptide, at 10 µM, stronger effect = higher value, AP2 beta2 appendage fragment, R879A mutant
AP-2 complex subunit beta (Homo sapiens), sequence (P63010 whole entry, looked up, the tested form may be a part, one chain of several): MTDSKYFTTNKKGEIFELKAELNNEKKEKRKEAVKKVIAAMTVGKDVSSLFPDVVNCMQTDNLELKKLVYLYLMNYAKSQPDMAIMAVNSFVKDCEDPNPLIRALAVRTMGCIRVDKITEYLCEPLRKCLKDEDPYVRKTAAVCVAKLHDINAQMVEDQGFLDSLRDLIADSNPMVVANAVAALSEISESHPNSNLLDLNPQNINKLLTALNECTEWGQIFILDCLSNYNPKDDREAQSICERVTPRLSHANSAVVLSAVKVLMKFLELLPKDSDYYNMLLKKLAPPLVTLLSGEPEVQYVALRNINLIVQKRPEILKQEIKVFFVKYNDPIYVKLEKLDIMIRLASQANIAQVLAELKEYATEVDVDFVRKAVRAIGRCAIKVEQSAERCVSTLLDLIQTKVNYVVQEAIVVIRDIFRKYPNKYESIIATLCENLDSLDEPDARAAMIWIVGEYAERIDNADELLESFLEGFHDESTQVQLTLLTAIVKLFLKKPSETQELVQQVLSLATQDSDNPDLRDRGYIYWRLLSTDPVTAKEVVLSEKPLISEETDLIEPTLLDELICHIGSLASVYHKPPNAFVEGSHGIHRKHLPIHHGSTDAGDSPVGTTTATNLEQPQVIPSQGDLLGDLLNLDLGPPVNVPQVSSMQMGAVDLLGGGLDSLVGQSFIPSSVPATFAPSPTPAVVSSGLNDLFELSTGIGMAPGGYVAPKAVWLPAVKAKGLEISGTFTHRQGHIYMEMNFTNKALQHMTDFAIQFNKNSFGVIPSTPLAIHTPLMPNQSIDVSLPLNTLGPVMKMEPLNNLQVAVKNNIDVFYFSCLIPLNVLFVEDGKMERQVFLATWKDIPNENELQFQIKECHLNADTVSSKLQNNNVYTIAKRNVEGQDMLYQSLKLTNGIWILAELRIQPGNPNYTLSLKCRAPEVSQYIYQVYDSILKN

[11] = yeast V-ATPase proton transport modulators, S. cerevisiae, pHLuorin, HTS validation (AID 504600; in the data active means response above about 15%;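 further: plate controls were DMSO for no effect and reference compound for full effect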); details: S. cerevisiae pHLuorin cytosolic pH, at 10 µM, stronger effect = higher value
[12] = system: anti-desmoglein-3 scFv antibody binding to human DSG3; assay: inhibitors of anti-DSG3 scFv binding to DSG3, pilot screen, biochemical, validation compound set, bead-based, flow cytometry (AID 588368;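 active means binding below the plate cutoff, the plate median minus 3 SD, with a reading above zero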;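 further: signal is the median channel fluorescence of bead-bound GFP antibody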); details: Protein G beads, DSG3-Fc, scFv-GFP binding, at 10 µM, stronger effect = lower value
[13] = inhibitors of fungal efflux pumps CDR1, CDR2, MDR1, pilot screen, validation compound set, multiplex, phenotypic (AID 588506;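 active means efflux inhibition above 0.42, the validation set average plus 4 SD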;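 further: Nile Red retained in cells so higher fluorescence means more efflux inhibition; 0 = negative control wells and 1 = enniatin B 25 µM full block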); details: S. cerevisiae pump-expressing triplex, Nile Red efflux flow cytometry; at 10 µM; stronger effect = higher value; the pumps come from Candida albicans
[14] = molecular target: ATP-binding cassette sub-family B member 6 (Homo sapiens) (UniProt Q9NP58); assay: ABCB6 transporter inhibitors, pilot screen, K562-ABCB6 cells, flow cytometry, validation set (AID 588550;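 active means inhibition above the screen-wide mean plus 3 SD, about 51%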;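 further: 0% = DMSO wells and 100% = benzethonium chloride 70 µM positive control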); details: K562-ABCB6 porphyrin accumulation, 1 h, at 10 µM, stronger effect = higher value
ATP-binding cassette sub-family B member 6 (Homo sapiens), sequence (Q9NP58 whole entry, looked up): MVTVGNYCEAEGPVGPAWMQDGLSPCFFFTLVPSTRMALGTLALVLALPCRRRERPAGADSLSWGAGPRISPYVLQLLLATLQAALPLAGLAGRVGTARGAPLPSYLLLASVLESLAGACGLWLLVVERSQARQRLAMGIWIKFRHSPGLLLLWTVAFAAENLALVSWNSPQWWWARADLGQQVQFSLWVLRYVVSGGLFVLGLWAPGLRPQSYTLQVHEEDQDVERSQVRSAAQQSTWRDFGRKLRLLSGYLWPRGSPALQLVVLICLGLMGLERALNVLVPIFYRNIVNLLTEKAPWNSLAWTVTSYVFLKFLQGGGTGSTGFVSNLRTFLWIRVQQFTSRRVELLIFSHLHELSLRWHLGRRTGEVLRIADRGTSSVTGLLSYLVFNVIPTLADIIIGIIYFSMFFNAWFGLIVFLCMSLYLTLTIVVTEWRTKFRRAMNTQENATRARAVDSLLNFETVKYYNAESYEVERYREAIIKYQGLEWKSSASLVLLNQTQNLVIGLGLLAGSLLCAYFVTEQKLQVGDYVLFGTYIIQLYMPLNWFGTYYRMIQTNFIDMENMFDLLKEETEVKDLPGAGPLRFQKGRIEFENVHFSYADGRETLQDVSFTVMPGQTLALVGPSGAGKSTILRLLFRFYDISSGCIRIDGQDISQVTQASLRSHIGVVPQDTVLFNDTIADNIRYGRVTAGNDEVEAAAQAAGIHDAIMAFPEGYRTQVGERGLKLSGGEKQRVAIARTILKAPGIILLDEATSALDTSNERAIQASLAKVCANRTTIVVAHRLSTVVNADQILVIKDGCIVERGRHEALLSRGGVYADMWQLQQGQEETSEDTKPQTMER

[15] = promoters of myeloid differentiation in arrested cells, primary screen, cell-based, GFP/MAC1 double positive, flow cytometry, validation set (AID 588685;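 active means differentiation response of at least 50%, scaled between solvent and reference control, from cells with both markers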;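 further: compound exposure lasts four days before antibody staining and flow analysis; 0% = DMSO wells and 100% = 5 µM fulvestrant positive control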); details: ER-HoxA9 marrow cells, stronger effect = higher value, normalized: vehicle 0, fulvestrant 100

SMILES | percent of DMSO control GFP [1] | GFP response vs DMSO [2] | percent response of DMSO control [3] | GFP response vs DMSO [4] | GFP response, % of DMSO [5] | double positive events [6] | vesicle binding response [6] | inhibition [7] | superoxide response (% of plate) [8] | aptamer binding inhibition [9] | inhibition [10] | response [11] | binding (% of control) [12] | efflux inhibition (fraction of control) [13] | inhibition [14] | differentiation response [15]
CC(C)C[C@H](NC(=O)[C@@H]1Cc2ccccc2CN1C(=O)OC(C)(C)C)C(=O)NCC1CCC(C(=O)O)CC1 (stereo not given in full) | 99.3% (inactive) | 95.9% (inactive) | 105% (inactive) | 92.3% (inactive) | 99.9% (inactive) | 59.9% | 257% (inactive) | 1.62% (inactive) | 93.6% (inactive) | 3% (inactive) | -3.49% (inactive) | -10.3% (inactive) | 101% (inactive) | -0.12 (inactive) | 7% (inactive) | -27.6% (inactive)
COc1cc(=O)n(C)c2ccccc12 | 93.5% (inactive) | 99.9% (inactive) | 97.9% (inactive) | 90.3% (inactive) | 93.7% (inactive) | 54.6% | 136% (inactive) | 7.22% (inactive) | 103% (inactive) | 3% (inactive) | 28% (inactive) | 3.71% (inactive) | 96.9% (inactive) | 0.33 (inactive) | 3% (inactive) | -1.82% (inactive)
CC(NC(=O)c1ccc(OC2CCN(Cc3ccccn3)CC2)cc1)c1ccccc1 (stereo not given) | 106% (inactive) | 102% (inactive) | 105% (inactive) | 99.4% (inactive) | 100% (inactive) | 59.3% | 110% (inactive) | 14.7% (inactive) | 93.3% (inactive) | -2% (inactive) | 32.2% (inactive) | -10.2% (inactive) | 102% (inactive) | -0.31 (inactive) | 6% (inactive) | 0% (inactive)
CC(C)(C)[C@]1(O)CCN2C[C@H]3c4ccccc4CCc4cccc(c43)[C@@H]2C1 | 106% (inactive) | 97.9% (inactive) | 112% (inactive) | 102% (inactive) | 107% (inactive) | 35.9% | 134% (inactive) | -20.8% (inactive) | 95.1% (inactive) | -4% (inactive) | -19.5% (inactive) | 1.63% (inactive) | 106% (inactive) | -0.2 (inactive) | 6% (inactive) | 20.8% (inactive)
CC(C)(C)OC(=O)N1CCCC1C(=O)NC(Cc1ccccc1)C(=O)O (stereo not drawn) (Boc-Pro-Phe-OH; configuration not given here) | 101% (inactive) | 98.9% (inactive) | 104% (inactive) | 104% (inactive) | 102% (inactive) | 61.4% | 186% (inactive) | 13.8% (inactive) | 92.5% (inactive) | -1% (inactive) | 9.73% (inactive) | 4.48% (inactive) | 101% (inactive) | 0.22 (inactive) | 10% (inactive) | 7.87% (inactive)
COc1ccc2oc(=O)c(-c3nc(C)cs3)cc2c1 | 98% (inactive) | 101% (inactive) | 96.9% (inactive) | 106% (inactive) | 88.2% (inactive) | 54.8% | 204% (inactive) | 9.09% (inactive) | 89.3% (inactive) | 6% (inactive) | -7.03% (inactive) | -3.63% (inactive) | 92.6% (inactive) | -0.05 (inactive) | 7% (inactive) | -1.82% (inactive)
COC(=O)c1cc(-c2ccc(C)o2)nc2ccccc12 | 101% (inactive) | 95.9% (inactive) | 93.9% (inactive) | 109% (inactive) | 78.2% (inactive) | 45.1% | 76.1% (inactive) | -21.7% (inactive) | 109% (inactive) | 5% (inactive) | 3.96% (inactive) | 2% (inactive) | 108% (inactive) | 0.94 (active) | 10% (inactive) | -8.27% (inactive)
COc1cc2c(cc1OC)-c1cc(OCc3ccccc3Cl)nc(=O)n1CC2 | 98.8% (inactive) | 98.9% (inactive) | 101% (inactive) | 99.4% (inactive) | 97.5% (inactive) | 57.7% | 172% (inactive) | 9.09% (inactive) | 97.5% (inactive) | 4% (inactive) | 4.7% (inactive) | -7% (inactive) | 99.8% (inactive) | 0.06 (inactive) | 4% (inactive) | -18% (inactive)
CN(CCc1cnn(C)c1)Cc1nc(CC2CC2)no1 | 101% (inactive) | 101% (inactive) | 110% (inactive) | 105% (inactive) | 105% (inactive) | 58.1% | 194% (inactive) | -11.4% (inactive) | 106% (inactive) | 2% (inactive) | 23.6% (inactive) | -2.33% (inactive) | 104% (inactive) | -0.16 (inactive) | 8% (inactive) | -9.89% (inactive)
O=C1OC(c2ccc(O)cc2)(c2ccc(O)cc2)c2ccccc21 | 97.1% (inactive) | 102% (inactive) | 101% (inactive) | 103% (inactive) | 100% (inactive) | 62.5% | 180% (inactive) | 9.09% (inactive) | 99.3% (inactive) | 1% (inactive) | 28% (inactive) | -0.84% (inactive) | 103% (inactive) | -0.12 (inactive) | 6% (inactive) | -24.4% (inactive)
CNC[C@H](O)c1ccc(O)c(O)c1 | 107% (inactive) | 95.9% (inactive) | 107% (inactive) | 97.4% (inactive) | 103% (inactive) | 43.9% | 162% (inactive) | -25.4% (inactive) | 108% (inactive) |  | 2.4% (inactive) | 2.95% (inactive) | 103% (inactive) | -0.24 (inactive) | 9% (inactive) | -8.27% (inactive)
